Laboratory results from PubChem BioAssay.

Key:
[1] = system: Botulinum neurotoxin type F light chain protease (Clostridium botulinum); experiment: Botulinum neurotoxin type F light chain protease inhibition, multiplex microsphere flow cytometry, validation set (AID 588459); details: multiplex microsphere protease substrate cleavage assay, at 10 µM, active compounds read high
[2] = target: Botulinum neurotoxin type A (Clostridium botulinum) (UniProt P0DPI0); experiment: BoNT/A light chain protease inhibitors, biochemical, multiplex microsphere flow cytometry, validation set (AID 588460); details: at 10 µM, active compounds read high
[3] = target: Lethal factor (Bacillus anthracis) (UniProt P15917); experiment: Lethal factor protease inhibitors, Bacillus anthracis, multiplex microsphere cleavage assay, validation set (AID 588461); details: flow cytometry, at 10 µM, active compounds read high

Measured: inhibition

CSCC[C@H](NC(=O)NC1CCCC1)C(=O)O
inactive: [1] 0.9% | [2] 0.2% | [3] -0.2%

CN1C(=O)C(O)(CC(=O)/C=C/C=C/c2ccccc2)c2ccccc21 (configuration not stated)
inactive: [1] -1.9% | [2] -0.3% | [3] -0.3%

CN(C)CC/C=C1\c2ccccc2COc2ccccc21
inactive: [1] -0.1% | [2] -0.5% | [3] 2.2%

O=C(Oc1ccc2c3c(c(=O)oc2c1)CCCC3)c1ccco1
inactive: [1] -0.9% | [2] -1.1% | [3] -3.9%

O=C(Nc1c(C(=O)O)[nH]c2ccccc12)NC1CCCCC1
inactive: [1] 1.6% | [2] 0.4% | [3] -2.2%

CN(C)C(=O)Oc1ccc[n+](C)c1
inactive: [1] -1.5% | [2] -0.6% | [3] -0.5%

C=CCOc1ccc(C(=O)CC)cc1OC
inactive: [1] 0.6% | [2] -0.5% | [3] -1.9%

CN(C)C(=O)CCCCCCCCC(=O)N(C)C
inactive: [1] -2.7% | [2] -0.9% | [3] -5.5%

CC(/C=C1\SC(=O)N(CCCC(=O)O)C1=O)=C\c1ccccc1
inactive: [1] 3.5% | [2] 1.3% | [3] -5.6%

CCNC(=S)Nc1ccc(OC(F)(F)F)cc1
inactive: [1] 2.2% | [2] 2.8% | [3] 3%

COc1cc(C(=O)NCCc2c[nH]c3ccccc23)ccc1OCc1c(C)noc1C
inactive: [1] 3.6% | [2] -1.7% | [3] 0.2%

CCSc1nc(O)c(C2OC(=O)c3c2ccc(OC)c3OC)c(=O)n1CC (configuration not stated)
inactive: [1] -0.7% | [2] 0.5% | [3] -2.4%

COCCc1ccc(OCC(O)CNC(C)C)cc1 (configuration not stated)
inactive: [1] -1.4% | [2] -1.4% | [3] -2.9%

CCOC(=O)c1ccccc1NC(=O)c1ccc(F)cc1
inactive: [1] -1.8% | [2] -1% | [3] -0.1%

COc1cc(SC)ccc1C(=O)NC(C)C
inactive: [1] 2.9% | [2] 2.2% | [3] 0.8%

COc1cccc(N2C(=O)CC(c3c[nH]c4ccccc34)C2=O)c1 (configuration not stated)
inactive: [1] 1.4% | [2] 2.4% | [3] -2%

COCCN(CCOC)Cc1c(C)[nH]c2c(C)c(C)ccc2c1=O
inactive: [1] 3.4% | [2] -0.6% | [3] -0.3%

O=C(Nc1ncc2c(n1)CC(c1ccco1)CC2=O)c1ccco1 (configuration not stated)
inactive: [1] -2.6% | [2] -3.2% | [3] -10.4%

Oc1ccc(Oc2ncc(Cl)cc2Cl)cc1
inactive: [1] 1.4% | [2] -0.7% | [3] -2.9%

COc1ccc(-c2[nH]ncc2CN(CCO)Cc2cccs2)c(F)c1
inactive: [1] -1.2% | [2] 0.8% | [3] 5.8%

CCOC(=O)c1c(O)c2c([nH]c1=O)CCCC2
inactive: [1] 2.3% | [2] -1.4% | [3] -3.9%

O=C(O)c1cccnc1Nc1cccc(C(F)(F)F)c1
inactive: [1] 1.8% | [2] 0.3% | [3] -3.9%

OC(CCN1CCCCC1)(c1ccccc1)C1CCCCC1 (configuration not stated)
inactive: [1] 3.1% | [2] 1% | [3] 1%

CC(C)N(Cc1nccn1C)C(=O)CC1C(=O)NCCN1Cc1ccccc1C(F)(F)F (configuration not stated)
inactive: [1] -1.2% | [2] -0.8% | [3] 0.4%
